Reference: article PMC5540273 (PLoS ONE, 2017)

What was measured:
Settings in all cases: concentration: 1 μM, replicates: in singlicate; n = 1
DYRK1B = tested on: DYRK1B
DYRK2 = tested on: DYRK2
EGFR = tested on: EGFR
EIF2AK1 = tested on: EIF2AK1
EPHA1 = tested on: EPHA1
EPHA2 = tested on: EPHA2
EPHA3 = tested on: EPHA3
EPHA4 = tested on: EPHA4
EPHA5 = tested on: EPHA5
EPHA6 = tested on: EPHA6
EPHA7 = tested on: EPHA7
EPHA8 = tested on: EPHA8
EPHB1 = tested on: EPHB1
EPHB2 = tested on: EPHB2
EPHB3 = tested on: EPHB3
EPHB4 = tested on: EPHB4
EPHB6 = tested on: EPHB6
ERBB2 = tested on: ERBB2
ERBB3 = tested on: ERBB3
ERBB4 = tested on: ERBB4
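Note: KINOMEscan kinase panel screen.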

## Nc1ncc(-c2ccc3nccc(-c4ccncc4)c3c2)cc1S(=O)(=O)N1CCOCC1 [GSK1627798]
DYRK1B
  %Inh: 0%
DYRK2
  %Inh: 21%
EGFR
  %Inh: 18%
EIF2AK1
  %Inh: 0%
EPHA1
  %Inh: 4%
EPHA2
  %Inh: 4%
EPHA3
  %Inh: 0%
EPHA4
  %Inh: 0%
EPHA5
  %Inh: 0%
EPHA6
  %Inh: 5%
EPHA7
  %Inh: 4%
EPHA8
  %Inh: 15%
EPHB1
  %Inh: 1%
EPHB2
  %Inh: 0%
EPHB3
  %Inh: 3%
EPHB4
  %Inh: 3%
EPHB6
  %Inh: 36%
ERBB2
  %Inh: 0%
ERBB3
  %Inh: 0%
ERBB4
  %Inh: 0%

## CC(C)(C)c1ccc2nccc(Nc3cccc(O)c3)c2c1 [GW856795]
DYRK1B
  %Inh: 48%
DYRK2
  %Inh: 51%
EGFR
  %Inh: 63%
EIF2AK1
  %Inh: 0%
EPHA1
  %Inh: 74%
EPHA2
  %Inh: 18%
EPHA3
  %Inh: 21%
EPHA4
  %Inh: 18%
EPHA5
  %Inh: 37%
EPHA6
  %Inh: 18%
EPHA7
  %Inh: 0%
EPHA8
  %Inh: 56%
EPHB1
  %Inh: 22%
EPHB2
  %Inh: 17%
EPHB3
  %Inh: 57%
EPHB4
  %Inh: 37%
EPHB6
  %Inh: 3%
ERBB2
  %Inh: 88%
ERBB3
  %Inh: 44%
ERBB4
  %Inh: 37%

## CN1CCN(Cc2cccc(-c3ccc4c(Nc5ccc(Oc6ccccc6)cc5)ccnc4c3)c2)CC1 [GW578342]
DYRK1B
  %Inh: 13%
DYRK2
  %Inh: 0%
EGFR
  %Inh: 87%
EIF2AK1
  %Inh: 0%
EPHA1
  %Inh: 0%
EPHA2
  %Inh: 4%
EPHA3
  %Inh: 3%
EPHA4
  %Inh: 0%
EPHA5
  %Inh: 0%
EPHA6
  %Inh: 7%
EPHA7
  %Inh: 0%
EPHA8
  %Inh: 0%
EPHB1
  %Inh: 25%
EPHB2
  %Inh: 16%
EPHB3
  %Inh: 7%
EPHB4
  %Inh: 10%
EPHB6
  %Inh: 87%
ERBB2
  %Inh: 62%
ERBB3
  %Inh: 99.1%
ERBB4
  %Inh: 55%

## COc1ccc(Nc2nccc(N3CCC(NC(=O)Nc4cccc(OC)c4)C3)n2)cc1 (stereo not drawn) [GSK1379742]
DYRK1B
  %Inh: 0%
DYRK2
  %Inh: 0%
EGFR
  %Inh: 20%
EIF2AK1
  %Inh: 0%
EPHA1
  %Inh: 10%
EPHA2
  %Inh: 0%
EPHA3
  %Inh: 0%
EPHA4
  %Inh: 1%
EPHA5
  %Inh: 0%
EPHA6
  %Inh: 8%
EPHA7
  %Inh: 6%
EPHA8
  %Inh: 11%
EPHB1
  %Inh: 9%
EPHB2
  %Inh: 0%
EPHB3
  %Inh: 12%
EPHB4
  %Inh: 0%
EPHB6
  %Inh: 9%
ERBB2
  %Inh: 34%
ERBB3
  %Inh: 4%
ERBB4
  %Inh: 0%

## Fc1ccc(-c2ncn(C3CCNCC3)c2-c2ccnc(Oc3ccc(-c4ccccc4)cc3)n2)cc1 [SB-245391]
DYRK1B
  %Inh: 25%
DYRK2
  %Inh: 36%
EGFR
  %Inh: 3%
EIF2AK1
  %Inh: 12%
EPHA1
  %Inh: 19%
EPHA2
  %Inh: 0%
EPHA3
  %Inh: 0%
EPHA4
  %Inh: 19%
EPHA5
  %Inh: 9%
EPHA6
  %Inh: 17%
EPHA7
  %Inh: 3%
EPHA8
  %Inh: 8%
EPHB1
  %Inh: 10%
EPHB2
  %Inh: 6%
EPHB3
  %Inh: 16%
EPHB4
  %Inh: 17%
EPHB6
  %Inh: 15%
ERBB2
  %Inh: 62%
ERBB3
  %Inh: 33%
ERBB4
  %Inh: 6%

## Cc1ccc(S(=O)(=O)Nc2ccc(Nc3nccc(Nc4cccc5[nH]ncc45)n3)cc2)cc1 [GSK581271]
DYRK1B
  %Inh: 0%
DYRK2
  %Inh: 12%
EGFR
  %Inh: 42%
EIF2AK1
  %Inh: 0%
EPHA1
  %Inh: 66%
EPHA2
  %Inh: 21%
EPHA3
  %Inh: 0%
EPHA4
  %Inh: 13%
EPHA5
  %Inh: 0%
EPHA6
  %Inh: 0%
EPHA7
  %Inh: 12%
EPHA8
  %Inh: 30%
EPHB1
  %Inh: 29%
EPHB2
  %Inh: 0%
EPHB3
  %Inh: 3%
EPHB4
  %Inh: 26%
EPHB6
  %Inh: 31%
ERBB2
  %Inh: 14%
ERBB3
  %Inh: 0%
ERBB4
  %Inh: 39%

## Oc1cc(Nc2ccnc3cc(I)ccc23)ccc1F [GW552771]
DYRK1B
  %Inh: 0%
DYRK2
  %Inh: 8%
EGFR
  %Inh: 32%
EIF2AK1
  %Inh: 0%
EPHA1
  %Inh: 94.8%
EPHA2
  %Inh: 34%
EPHA3
  %Inh: 48%
EPHA4
  %Inh: 29%
EPHA5
  %Inh: 0%
EPHA6
  %Inh: 29%
EPHA7
  %Inh: 0%
EPHA8
  %Inh: 49%
EPHB1
  %Inh: 39%
EPHB2
  %Inh: 14%
EPHB3
  %Inh: 4%
EPHB4
  %Inh: 45%
EPHB6
  %Inh: 24%
ERBB2
  %Inh: 22%
ERBB3
  %Inh: 0%
ERBB4
  %Inh: 36%

## O=C(Nc1cccc(-c2nn3ncccc3c2-c2ccnc(Nc3ccccc3)n2)c1)c1c(F)cccc1F [GSK198271]
DYRK1B
  %Inh: 100%
DYRK2
  %Inh: 26%
EGFR
  %Inh: 100%
EIF2AK1
  %Inh: 52%
EPHA1
  %Inh: 42%
EPHA2
  %Inh: 10%
EPHA3
  %Inh: 4%
EPHA4
  %Inh: 0%
EPHA5
  %Inh: 0%
EPHA6
  %Inh: 8%
EPHA7
  %Inh: 5%
EPHA8
  %Inh: 19%
EPHB1
  %Inh: 18%
EPHB2
  %Inh: 11%
EPHB3
  %Inh: 1%
EPHB4
  %Inh: 6%
EPHB6
  %Inh: 63%
ERBB2
  %Inh: 95.2%
ERBB3
  %Inh: 80%
ERBB4
  %Inh: 100%

## COc1cccc(NC(=O)NC2CCN(c3ccnc(Nc4cc(OC)c(OC)c(OC)c4)n3)C2)c1 (stereo not drawn) [GSK1379763]
DYRK1B
  %Inh: 15%
DYRK2
  %Inh: 4%
EGFR
  %Inh: 12%
EIF2AK1
  %Inh: 0%
EPHA1
  %Inh: 6%
EPHA2
  %Inh: 0%
EPHA3
  %Inh: 0%
EPHA4
  %Inh: 0%
EPHA5
  %Inh: 0%
EPHA6
  %Inh: 0%
EPHA7
  %Inh: 6%
EPHA8
  %Inh: 4%
EPHB1
  %Inh: 11%
EPHB2
  %Inh: 8%
EPHB3
  %Inh: 0%
EPHB4
  %Inh: 7%
EPHB6
  %Inh: 94.3%
ERBB2
  %Inh: 0%
ERBB3
  %Inh: 0%
ERBB4
  %Inh: 30%
